Consider 91 molecules from ChEMBL document CHEMBL3988442, “University of Dundee, Small-Polar-MMV Screening Library” (2021).

About 950 (1.4%) of roughly 69,000 compounds showed an effect of 50% or more. Shown is part of a subset that was picked to be rich in strong results.

The subject of the test is Mycobacterium tuberculosis. The test is described as follows: Cornell M. t heat shock assay. Note: in the data most compounds retested in dose-response had high values. In kind it is functional, organism-based. Further details: dose or concentration left out as unconfirmed.
On to `O=C(CO)N1CCC(F)(F)C2(CCN(c3ccccc3)C2)C1.O=C(O)C(F)(F)F` (stereo unspecified), for which the “Percent Effect” value was 34.47%.

Regarding `Cc1cnn(CC2CCCN2CC(=O)NCc2ccccn2)c1` (stereo unspecified), the “Percent Effect” value is recorded as -22.46%.

As for `O=C(NC1CCC1)[C@@H]1C[C@@H]2CCN(Cc3cccs3)C[C@@H]2O1.O=C(O)C(F)(F)F`, the “Percent Effect” value is given as 3.012%.

For the molecule `COc1ccc(OC)c(NC(=O)N2CCCC2c2ccco2)c1` (stereo unspecified), the “Percent Effect” value was 25.75%.

As to `CCCS(=O)(=O)N1CC(=O)N(Cc2ccccc2OC)CC(O)C1` (stereo unspecified), the “Percent Effect” value was 56.43%.

For the molecule `CN1CC(C)(C)CN(C(=O)CCc2ccccc2)CC1=O`, the “Percent Effect” value was determined as 21.51%.

For the molecule `COCC(=O)N1CCCC(C)(c2nncn2C)C1` (stereo unspecified), the “Percent Effect” value was 11.29%.

Take `Cc1ncsc1C(=O)NCc1ccnc(OCC(F)(F)F)c1`: the “Percent Effect” value amounted to -36.25%.

In the case of `I.c1cc2c(cc1C1(CNC3=NCCN3)CCCC1)OCCO2`, the “Percent Effect” value is -5.173%.

As to `COC(=O)CCC(=O)N1CCCC2(CCCN2Cc2cccc(F)c2)C1.O=C(O)C(F)(F)F` (stereo unspecified), the “Percent Effect” value was 3.912%.

`Cc1cnn(CC2CCCN2Cc2nccn2C)c1` (stereo unspecified): the “Percent Effect” value turned out to be 15.87%.

On to `COCCn1cc(C(=O)N2CCCC2c2cc(C)on2)c2ccccc21` (stereo unspecified), for which the “Percent Effect” value was -20.39%.

`Cc1cc(NCCNc2cccnc2)nc(-c2ccccc2O)n1`: the “Percent Effect” value stood at 65.56%.

For `CCOc1ccc(CN2CC[C@H]3CC[C@@H](C2)N3)cc1CO`, the “Percent Effect” value was determined as -10.09%.

For the molecule `CCn1ccnc1CNCC1CCCN1c1cccnn1` (stereo unspecified), the “Percent Effect” value worked out at 2.735%.

Consider `CC(C)(C)CN1CC(O)CN(C(=O)c2cccc(C(F)(F)F)c2)CC1=O` (stereo unspecified), for which the “Percent Effect” value came to 51.48%.

Consider `Cc1nc(CN2C[C@@H]3CN(C(=O)c4cccn4C)C[C@@H]3C2)cs1.O=C(O)C(F)(F)F`, for which the “Percent Effect” value is -44.62%.

For the molecule `COCCNC(=O)Cn1c(-c2ccc(Cl)cc2)nc(C)c(CCO)c1=O`, the “Percent Effect” value is 50.09%.

For `Cc1noc(C)c1CN1C[C@@H]2COC[C@@H](CC(=O)N3CCCCO3)[C@@H]2C1.O=C(O)C(F)(F)F`, the “Percent Effect” value stood at -4.663%.

For the molecule `O=C(O)C(F)(F)F.O=C(O)C(F)(F)F.c1cncc(OC[C@]23COC[C@H]2CN(Cc2ccsc2)C3)c1`, the “Percent Effect” value is recorded as -29.89%.

With `COc1ccc(CC(=O)N2CC[C@@H](OC)[C@@H]2Cc2cccnc2)cc1.O=C(O)C(F)(F)F`, the “Percent Effect” value worked out at -4.792%.

For the molecule `Cc1ccc(CNCCC(O)(c2nccn2C)C(F)(F)F)o1` (stereo unspecified), the “Percent Effect” value turned out to be -16.27%.

Turning to `COc1ccc(NC(=O)Cn2nc(C)c(C(C)=O)c2C)cc1`, the “Percent Effect” value came out at 105.6%.

As for `CC(C)c1cc(NCC(O)CO)n2nccc2n1` (stereo unspecified), the “Percent Effect” value worked out at 7.568%.

`Cn1nccc1NC(=O)CN1CCc2sccc2C1`: the “Percent Effect” value is reported as -34.76%.

Consider `Cc1cnn(CC2CCCN2CC(=O)Nc2cc(C(C)(C)C)no2)c1` (stereo unspecified), for which the “Percent Effect” value came to 73.93%.

Take `CCc1noc(CS(=O)(=O)CC=C(C)C)n1`: the “Percent Effect” value was 29.3%.

As to `CN(CCCc1cc(-c2ccc(F)cc2)n(C)n1)CC(=O)NC(N)=O`, the “Percent Effect” value is recorded as 24.77%.

Consider `Cc1cnccc1-c1cnn(CCNC(=O)c2ccccn2)c1C1CC1.Cl`, for which the “Percent Effect” value came to 22.13%.

For `N#Cc1ccc(NC2CCN(c3ncccn3)CC2)cc1Cl`, the “Percent Effect” value is -23.07%.

Consider `O=C(O)C(F)(F)F.O=S(=O)(C1CC1)N1C[C@@H]2COC[C@]2(COc2ccccn2)C1`, for which the “Percent Effect” value is on record as -12.78%.

Take `O=C(O)C(F)(F)F.O=C(O)C(F)(F)F.O=C(c1c[nH]cn1)N1CCC(F)(F)C2(CCN(c3ccccn3)C2)C1` (stereo unspecified): the “Percent Effect” value is reported as 6.804%.

With `CCCc1nc(N2CCCN3CCC[C@H]3C2)c2cnn(C)c2n1`, the “Percent Effect” value is on record as -9.904%.

On to `c1ccc(COC2CCN(c3cncc(-n4cccn4)n3)CC2)cc1`, for which the “Percent Effect” value was found to be 53.35%.

`O=C(O)C(F)(F)F.O=C1CC[C@H]2[C@H](CCN2c2ncc(F)cn2)N1c1ccccc1`: the “Percent Effect” value is reported as 11.33%.

As for `Cc1cccc(CN2C[C@@H]3COC[C@]3(COc3cccnc3)C2)n1.O=C(O)C(F)(F)F.O=C(O)C(F)(F)F.O=C(O)C(F)(F)F`, the “Percent Effect” value is -8.53%.

Turning to `c1cnn(CCNCc2csc(-c3ccc4c(c3)OCO4)n2)c1`, the “Percent Effect” value was found to be 65.17%.

For `c1ccc2oc(CN3CCCC3c3noc(C4CC4)n3)nc2c1` (stereo unspecified), the “Percent Effect” value was determined as 17.43%.

As for `Cn1ccnc1CNC1CCCOc2c1ccc1ccccc21` (stereo unspecified), the “Percent Effect” value was found to be 95.81%.

In the case of `Cl.O=C(c1cccc(F)c1)N1CCCC1c1ncc2c(n1)CCNC2` (stereo unspecified), the “Percent Effect” value came out at -29.7%.

As to `CN1CCCc2cc(-c3cncn3CCNC3CCS(=O)(=O)C3)ccc21.Cl` (stereo unspecified), the “Percent Effect” value is on record as -0.7285%.

As to `Clc1cccc(N2CCC(NCc3ncc[nH]3)C2)c1` (stereo unspecified), the “Percent Effect” value is listed as 62.08%.

For the molecule `CCN1CCOCC12CCN(C(=O)C1CCCC1)CC2.O=C(O)C(F)(F)F`, the “Percent Effect” value was -1.07%.

Take `CNC(C(=O)OC)c1cc(F)ccc1F.Cl` (stereo unspecified): the “Percent Effect” value is listed as 1.092%.

Consider `CNC(C)Cc1ccccc1Sc1ccc(O)cc1.Cl` (stereo unspecified), for which the “Percent Effect” value is 5.856%.

Regarding `Cc1ccccc1N1CCN(c2cc(N(C)C)ncn2)C(C)C1` (stereo unspecified), the “Percent Effect” value was 21.52%.

Regarding `Cc1cnccc1CN1CC[C@H](Oc2cccc(F)c2)[C@@](C)(O)C1`, the “Percent Effect” value is listed as 101.8%.

On to `O=C(O)C(F)(F)F.O=C(c1cccnc1)N1CCC2(CCN(C(=O)N3CCCC3)CC2)C1`, for which the “Percent Effect” value amounted to 2.065%.

Consider `O=C(CC1CN(Cc2ccccc2)CCO1)NC1CCCC1` (stereo unspecified), for which the “Percent Effect” value is listed as -14.55%.

`CN(C)CCNC(=O)c1cc(-c2cnc(N3CCCC3)nc2)cn1C.O=C(O)C(F)(F)F`: the “Percent Effect” value worked out at -14.58%.

Take `Cc1cc(C(=O)N2CC[C@]3(C[C@@H](OCc4ccccn4)CO3)C2)c(C)o1.O=C(O)C(F)(F)F`: the “Percent Effect” value is 38.17%.

For `COc1cc(Oc2ncccc2C(F)(F)F)ccc1CN1CCCC1`, the “Percent Effect” value is given as 53%.

On to `CC(=O)N1N=C(c2ccccc2)OC1C(=O)NCCc1cccc(Cl)c1` (stereo unspecified), for which the “Percent Effect” value is on record as -5.794%.

Take `Cc1ccc(CCN2CCC(N(C)Cc3noc(C4CC4)n3)C2)cc1` (stereo unspecified): the “Percent Effect” value is listed as 83.22%.

For the molecule `Cc1nc(C(Cc2ccsc2)NC(=O)CN2CCOCC2)sc1C` (stereo unspecified), the “Percent Effect” value is listed as -3.287%.

As for `COCCNC(=O)c1sc2ccccc2c1C1CCC(CN)CC1.Cl` (stereo unspecified), the “Percent Effect” value worked out at 16.29%.

On to `O=C(O)CC(O)(CC(=O)O)C(=O)O.OC1CCCN(Cc2ccnc(-c3cccnc3)n2)C1` (stereo unspecified), for which the “Percent Effect” value is reported as -5.175%.

In the case of `C/N=C1/c2cc3cc(OC)ccc3n2CCN1Cc1ccccc1.Cl`, the “Percent Effect” value was -17.35%.

As for `Cc1noc(C)c1C(=O)N1C[C@H]2CC[C@@H]1CN(c1cnccn1)C2`, the “Percent Effect” value is -7.98%.

Consider `CCC(C)N1CCc2nc(N3CCCC3)nc(NC(C)C)c2C1` (stereo unspecified), for which the “Percent Effect” value was -2.093%.

On to `Cc1ccc(C2CCCCCN2Cc2cn(C)nc2C)s1` (stereo unspecified), for which the “Percent Effect” value is on record as 11.6%.

As to `CCN(CC)S(=O)(=O)N1CC[C@H](c2ccccc2)[C@H]2NCCCC[C@H]21.Cl`, the “Percent Effect” value is given as -6.669%.

As for `CCc1noc(CNc2c(F)cccc2-n2cccn2)n1`, the “Percent Effect” value amounted to -3.038%.

In the case of `COCC(=O)N1CCC2(CC1)CC(COC)N(Cc1ccccn1)C2.O=C(O)C(F)(F)F` (stereo unspecified), the “Percent Effect” value was determined as 9.323%.

On to `O=C(O)C(F)(F)F.O=C(c1ccco1)N1CCCC12CCN(c1ncccn1)CC2`, for which the “Percent Effect” value was found to be -4.902%.

For the molecule `CCOCC1CN(C2CCCC2)Cc2cnn(CC3CCOCC3)c21.O=C(O)C(F)(F)F.O=C(O)C(F)(F)F` (stereo unspecified), the “Percent Effect” value is given as -13.36%.

Take `Cc1nc(CN(C)C)cc(N2CCCC(COc3ccc(F)cc3)C2)n1` (stereo unspecified): the “Percent Effect” value is on record as 82.2%.

For `CN(C)CCNCCC(Cc1ccccc1)C1CCOC(C)(C)C1.O=C(O)C(=O)O` (stereo unspecified), the “Percent Effect” value is recorded as -22.2%.

As for `Cc1cc(=O)[nH]c(-n2nc(C3CC3)cc2N)n1`, the “Percent Effect” value amounted to 101%.

Take `Cc1nn(C)cc1-c1cncn1CCc1ccc2c(c1)OCCO2.Cl`: the “Percent Effect” value is -2.438%.

On to `CN(C)c1nc(N)nc(CN2CCCC(c3ccccc3)CC2)n1` (stereo unspecified), for which the “Percent Effect” value is -13.13%.

For `O=C1C(CS(=O)(=O)Nc2ccccc2)=NC(=O)n2cccc21`, the “Percent Effect” value is -27.85%.

Consider `O=C(O)C(F)(F)F.O=C(O)C(F)(F)F.c1cncc(O[C@@H]2CC[C@H]3[C@H]2OCCN3C2CCCC2)c1`, for which the “Percent Effect” value amounted to -35.82%.

On to `CO[C@H]1C[C@@H]2CN(C(=O)c3cc4cccc(F)c4[nH]3)C[C@@H]2C1`, for which the “Percent Effect” value is 17.75%.

For the molecule `Cc1nn(C)c2nc(N(Cc3ccccn3)CC3CCCO3)sc12` (stereo unspecified), the “Percent Effect” value was -20.31%.

With `COC(=O)N1CCC(Nc2cccc(F)c2C#N)CC1`, the “Percent Effect” value was found to be 83.06%.

Take `N#Cc1ccc(C(=O)N2CC[C@H]3[C@H]2CCN3CC2CCOCC2)cc1.O=C(O)C(F)(F)F`: the “Percent Effect” value is given as -36.11%.

On to `COCCn1ccc2ccc(C(=O)N3CCN(C(C)=O)CC3)cc21`, for which the “Percent Effect” value turned out to be 4.647%.

As to `CCn1ccc(-c2cc(C(=O)O)n3nc(C)c(Cl)c3n2)n1`, the “Percent Effect” value is recorded as 6.637%.

With `COCC1CC2(CCN(c3ccccn3)CC2)CN1C(C)C.O=C(O)C(F)(F)F.O=C(O)C(F)(F)F` (stereo unspecified), the “Percent Effect” value is recorded as -2.762%.

As for `O=C(O)C(F)(F)F.O=C(c1ccc(F)cc1)N1C[C@H]2CCC[C@@]2(COCc2ccccn2)C1`, the “Percent Effect” value was 7.203%.

As for `CC(C)N1CCC2(CCCNC2)C1=O.Cl` (stereo unspecified), the “Percent Effect” value is reported as -7.448%.

`CC(NC(=O)OC(C)(C)C)c1nnc(S(=O)(=O)Cc2ccccc2Cl)o1` (stereo unspecified): the “Percent Effect” value is 10.13%.

As for `CN(C)c1nc2c(c(N(C)Cc3n[nH]c4c3CCCC4)n1)CCNCC2`, the “Percent Effect” value is 31.61%.

Turning to `NC[C@H]1CC[C@H](C(NC(=O)c2cccc(F)c2)c2ccccn2)CC1` (stereo partly specified), the “Percent Effect” value came to 107.2%.

Take `CCC(CN1CCN(C)CC1)NC(=O)C1(c2cccc(F)c2)CC1.O=C(O)CC(O)(CC(=O)O)C(=O)O` (stereo unspecified): the “Percent Effect” value is reported as 1.881%.

In the case of `CCN1c2ccc(-c3cncn3CCCn3ccnc3C)cc2CC1C.Cl` (stereo unspecified), the “Percent Effect” value is 100.1%.

Consider `O[C@@H]1CN(CC2=Cc3cc(Cl)ccc3OC2)CC[C@H]1N1CCCCCC1`, for which the “Percent Effect” value was 85.47%.

Turning to `Cc1cccc(CN2CCC(NS(C)(=O)=O)CC2)n1`, the “Percent Effect” value is given as 10.63%.

Regarding `CN(C)C(=O)c1nn(C)c2c1CN(Cc1ccc(F)cc1)C2.O=C(O)C(F)(F)F`, the “Percent Effect” value is -35.3%.

For the molecule `Cc1cc(Cc2cccc(C(F)(F)F)c2)cc(C2CCCNC2)n1` (stereo unspecified), the “Percent Effect” value is given as 52.39%.
